A short description of experiment [1]: Nuclear factor erythroid 2-related factor 2/antioxidant responsive element (Nrf2/ARE) small molecule agonists: qHTS cell viability counter screen in human keratinocytes (AID 1919968; active = well fitted curve in the direction sought with a large enough effect in the repeat runs; an effect the other way counts as inactive or inconclusive; also: nearly all actives have a fitted effect of over 55% in size). In outline:
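In human HaCaT keratinocytes stably expressing an ARE-driven luciferase, compound exposure lasted 23 h at 37 C under 5% CO2. Viable cells are quantified with a protease-based fluorogenic reagent (CellTiter-Fluor) read 1 h after addition.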
For orientation: In qHTS, concentration-response curves come from the screen itself.

Experiment [2] concerns the target KiSS-1 receptor (Homo sapiens) (UniProt Q969F8). Description: Human kisspeptin (KISS1R) small molecule agonists, calcium flux assay in KISS1R-HEK293 cells (AID 1920064; active = well fitted curve in the direction sought with a large enough effect in the repeat runs; an effect the other way counts as inactive or inconclusive). An outline of the steps: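 Concentration-response testing used 15 concentrations in triplicate on human KISS1R-expressing HEK293 cells. Calcium-dependent fluorescence (Ex/Em 480/540) was followed kinetically for 3 min after compound transfer.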
On the technique in general: Calcium flux is commonly read through the fluorescence of an indicator in the cells.

A short description of experiment [3]: p53 small molecule agonists, cell-based qHTS assay with human liver microsomes (AID 1963577). An outline of the steps: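 p53RE-bla reporter cells were pre-incubated 5 h at 37 C, then treated with compounds plus human liver microsomes (0.5 mg/mL final) and NADPH (0.5 mg/mL final) for 16 h at 37 C. Beta-lactamase activity was read by LiveBLAzer fluorescence after 2 h at room temperature.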

A short description of experiment [4]: p53 small molecule agonists, cell-based qHTS assay with human liver microsomes: qHTS cell viability counter screen (AID 1963579). Also: nearly all actives have a fitted effect of over 45% in size. In outline:
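p53RE-bla cells (4,000/well) were pre-incubated 5 h at 37 C, then given compounds in DMSO plus human liver microsomes (0.5 mg/mL final) and NADPH (0.5 mg/mL final) for 16 h at 37 C. Viability was read by CellTiter-Glo luminescence.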

The nature of experiment [5]: p53 small molecule agonists, cell-based qHTS assay with rat liver microsomes: qHTS cell viability counter screen (AID 1963580). Also: nearly all actives have a fitted effect of over 45% in size. An outline of the steps:
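Cytotoxicity counter screen: intracellular ATP measured by CellTiter-Glo luminescence in the same wells as the beta-lactamase reporter read, on HCT-116 p53RE-bla cells exposed 16 h at 37 C to compounds with rat liver microsomes and NADPH, each 0.5 mg/mL final.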

The nature of experiment [6]: p53 small molecule agonists, cell-based qHTS assay (AID 1963582; active = well fitted activation curve with a large enough effect in the signal ratio in the repeat runs, not every such curve was filed as active; the % refers to the signal ratio). An outline of the steps: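 After plating, p53RE-bla cells sat 5 h in the incubator; compounds or DMSO vehicle were pinned in; a 16 h incubation at 37 C followed; FRET substrate was added and, 2 h later at RT, fluorescence was measured.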
The target of experiment [7] is 5-hydroxytryptamine receptor 2A (Homo sapiens) (UniProt P28223). Briefly: 5-hydroxytryptamine receptor 2A (HTR2A) small molecule antagonists, cell-based qHTS assay (AID 1963586). Also: nearly all actives have a fitted effect of over 45% in size. Also: potency is read from the fitted curve at half-maximal effect. In outline: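 CHO cells stably expressing human HTR2A were plated for 18 h at 37 C, then loaded with calcium dye for 1 h. Compounds were preincubated 5 min at room temperature before DOI (4 nM solution) was added. Kinetic fluorescence was read for 3 min.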
5-hydroxytryptamine receptor 2A (Homo sapiens), sequence (P28223 whole entry, looked up): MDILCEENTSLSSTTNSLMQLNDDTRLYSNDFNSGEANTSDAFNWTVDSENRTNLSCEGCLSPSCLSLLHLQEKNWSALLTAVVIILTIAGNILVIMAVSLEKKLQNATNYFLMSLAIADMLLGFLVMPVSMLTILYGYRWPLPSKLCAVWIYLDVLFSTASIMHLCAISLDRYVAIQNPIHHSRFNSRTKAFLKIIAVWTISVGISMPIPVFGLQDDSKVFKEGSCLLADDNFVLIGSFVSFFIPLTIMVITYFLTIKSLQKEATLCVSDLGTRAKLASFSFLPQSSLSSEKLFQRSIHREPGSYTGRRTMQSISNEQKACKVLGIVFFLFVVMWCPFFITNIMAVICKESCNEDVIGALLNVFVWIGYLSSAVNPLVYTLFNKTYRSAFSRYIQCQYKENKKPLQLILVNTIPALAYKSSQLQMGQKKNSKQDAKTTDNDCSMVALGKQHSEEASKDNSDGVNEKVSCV

Experiment [8] shares this target. Description: 5-hydroxytryptamine receptor 2A (HTR2A) small molecule agonists, cell-based qHTS assay (AID 1963587). Also: nearly all actives have a fitted effect of over 30% in size. Also: potency is read from the fitted curve at half-maximal effect. In outline: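 CHO cells stably expressing human HTR2A, plated 18 h, loaded with calcium dye 1 h at 37 C. Agonist mode: compounds added and intracellular calcium fluorescence recorded kinetically for 2 min at 1 sec intervals.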
Experiment [9] has as its target Muscarinic acetylcholine receptor M1 (Homo sapiens) (UniProt P11229). Description: Cholinergic receptor muscarinic 1 (CHRM1) small molecule antagonists, cell-based qHTS assay (AID 1963588). Also: nearly all actives have a fitted effect of over 40% in size. An outline of the steps:
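Compounds were tested at 15 concentrations in three independent runs. Dye-loaded CHRM1-CHO cells were exposed 5 min at room temperature before stimulation by acetylcholine added at 50nM. Intracellular calcium was read kinetically on FDSS for 3 min.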

For experiment [10] the target is unchanged. Briefly: Cholinergic receptor muscarinic 1 (CHRM1) small molecule agonists, cell-based qHTS assay (AID 1963589). Also: nearly all actives have a fitted effect of over 35% in size. In outline: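 Fluorescent calcium dye reports M1 activation in stably transfected CHO cells. Compounds, 15 concentrations, added after 1 h dye loading at 37 C; kinetic reading at 1 sec intervals.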
Experiment [11] is described as follows: cAMP Responsive Elements (CRE) small molecule agonists, cell-based qHTS assay (AID 1963590). An outline of the steps:
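Compound exposure lasted 3 h at 37 C/5% CO2 in CRE-bla HEK 293T cells grown in assay medium with 10% dialyzed FBS and 25 mM HEPES. Reporter signal came from LiveBLAzer B/G FRET substrate, 2 h, room temperature.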

A short description of experiment [12]: cAMP Responsive Elements (CRE) small molecule antagonists, cell-based qHTS assay (AID 1963591; active = well fitted inhibition curve with a large enough effect in the signal ratio in the repeat runs, not every such curve was filed as active; the % refers to the signal ratio). An outline of the steps:
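Stimulation used NKH477 at a final 0.25 uM for 3 h in compound-treated CRE-bla HEK293T cells, seeded 18 h beforehand. Reporter activity was measured with LiveBLAzer B/G FRET substrate after 2 h at room temperature.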

In experiment [13] the target is Beta-2 adrenergic receptor (Homo sapiens) (UniProt P07550). Briefly: Adrenergic beta2 receptor (ADRB2) small molecule antagonists, cell-based qHTS assay (AID 1963592). Also: nearly all actives have a fitted effect of over 50% in size. Also: potency is read from the fitted curve at half-maximal effect. In outline: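 Assay format: CHO-ADRB2 cells, 18-20hr seeding at 37C/5% CO2, then compound plus 1nM isoproterenol agonist mix for 0.5hr RT. Homogeneous time-resolved fluorescence cAMP detection after 1hr, expressed as 665/615 nm ratio.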
Beta-2 adrenergic receptor (Homo sapiens), sequence (P07550 whole entry, looked up): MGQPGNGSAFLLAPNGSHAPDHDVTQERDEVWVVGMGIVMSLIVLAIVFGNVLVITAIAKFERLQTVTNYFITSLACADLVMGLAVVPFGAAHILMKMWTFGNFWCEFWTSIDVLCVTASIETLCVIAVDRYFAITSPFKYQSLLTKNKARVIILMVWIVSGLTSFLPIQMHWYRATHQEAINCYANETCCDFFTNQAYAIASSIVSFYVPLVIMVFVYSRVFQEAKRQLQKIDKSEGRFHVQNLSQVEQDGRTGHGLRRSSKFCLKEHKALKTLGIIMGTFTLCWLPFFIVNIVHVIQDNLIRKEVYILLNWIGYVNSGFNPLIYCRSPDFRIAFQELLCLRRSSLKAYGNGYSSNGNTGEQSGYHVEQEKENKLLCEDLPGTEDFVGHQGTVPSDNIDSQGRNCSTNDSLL

The target is the same in experiment [14]. Description: Adrenergic beta2 receptor (ADRB2) small molecule agonists, cell-based qHTS assay (AID 1963593).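 Also: CHO cells stably overexpressing human ADRB2.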 An outline of the steps: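 CHO cells stably over-expressing ADRB2 were plated overnight at 37C, then dosed with compounds plus a stimulation mix containing 100uM IBMX and 25uM Ro-20-1724 for 0.5hr at room temperature. cAMP was measured by HTRF competition, 1hr.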

Experiment [15] has as its target D(2) dopamine receptor (Homo sapiens) (UniProt P14416). Description: Dopamine D2 receptor (DRD2) small molecule agonists, cell-based qHTS assay (AID 1963594). Also: nearly all actives have a fitted effect of over 35% in size. An outline of the steps:
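HEK293 cells stably expressing human DRD2, pre-treated with PDE inhibitor Ro20-1724 (0.1 mM final) and compound 10 min at room temperature, then stimulated with NKH477 (200nM […]) for 30 min. cAMP read by HTRF (665/620 nm).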

For experiment [16] the target is unchanged. Description: Dopamine D2 receptor (DRD2) small molecule antagonists, cell-based qHTS assay (AID 1963595; active = well fitted inhibition curve with a large enough effect in the signal ratio in the repeat runs, with a control signal flat; the % refers to the signal ratio; also: potency is read from the fitted curve at half-maximal effect). An outline of the steps: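 Human DRD2 antagonist qHTS measuring cAMP by HTRF. The cells are exposed to compound for 10 min, then to NKH477 (200 nM) and quinpirole (12 nM) for 30 min at RT, with Ro20-1724 (0.1 mM) present throughout.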
In experiment [17] the target is Gonadotropin-releasing hormone receptor (Homo sapiens) (UniProt P30968). Briefly: Human gonadotropin-releasing hormone receptor (GnRHR) small molecule agonists, calcium flux assay in GnRHR-HEK293 cells (AID 1920063). Also: nearly all actives have a fitted effect of over 35% in size. An outline of the steps:
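Intracellular calcium rise is the read-out: engineered human GnRHR HEK293 cells, dye-loaded, are exposed to DMSO-dissolved compounds and fluorescence at Ex/Em 480/540 is tracked for 3 min.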

Experiment [18] in a line: G protein-coupled receptor (GPCR) small molecule agonists, calcium flux assay: HEK293 wild type cell line counter screen (AID 1920065). In outline:
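Fluorescence intensity signals activation. After overnight (18 h) culture and a 1 h calcium dye load at 37 C, compounds are added by pin tool and the plate read at 480/540 nm for 3 min in 1 s steps.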

Experiment [19] in a line: p53 small molecule agonists, cell-based qHTS assay: qHTS cell viability counter screen (AID 1963581). Also: nearly all actives have a fitted effect of over 45% in size. In outline: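 Luminescence from CellTiter-Glo, reflecting ATP content, serves as the cytotoxicity measure; it is taken after the 2 h reporter substrate step in HCT-116 p53RE-bla cells dosed for 16 h at 37 C.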
Experiment [20] can be described thus: p53 small molecule agonists, cell-based qHTS assay with rat liver microsomes (AID 1963578). An outline of the steps:
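p53RE-bla cells were exposed to compounds together with rat liver microsomes (0.5 mg/mL final) and NADPH (0.5 mg/mL final) for 16 h at 37 C, then read by LiveBLAzer beta-lactamase fluorescence after 2 h at room temperature.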

Records with an inconclusive call do not appear. Active and inactive are the calls of the source. Unless noted, calls follow the shape of the full dose curve.

Gonadotropin-releasing hormone receptor (Homo sapiens), sequence (P30968 whole entry, looked up): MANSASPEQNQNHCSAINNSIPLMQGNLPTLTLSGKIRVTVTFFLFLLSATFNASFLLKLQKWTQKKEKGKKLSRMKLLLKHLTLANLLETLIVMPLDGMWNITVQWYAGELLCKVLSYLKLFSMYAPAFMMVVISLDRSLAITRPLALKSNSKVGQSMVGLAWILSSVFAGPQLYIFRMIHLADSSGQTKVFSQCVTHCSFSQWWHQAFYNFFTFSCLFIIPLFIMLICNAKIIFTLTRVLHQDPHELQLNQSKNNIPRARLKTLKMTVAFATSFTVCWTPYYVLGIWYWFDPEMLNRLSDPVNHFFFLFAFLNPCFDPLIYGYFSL
Muscarinic acetylcholine receptor M1 (Homo sapiens), sequence (P11229 whole entry, looked up): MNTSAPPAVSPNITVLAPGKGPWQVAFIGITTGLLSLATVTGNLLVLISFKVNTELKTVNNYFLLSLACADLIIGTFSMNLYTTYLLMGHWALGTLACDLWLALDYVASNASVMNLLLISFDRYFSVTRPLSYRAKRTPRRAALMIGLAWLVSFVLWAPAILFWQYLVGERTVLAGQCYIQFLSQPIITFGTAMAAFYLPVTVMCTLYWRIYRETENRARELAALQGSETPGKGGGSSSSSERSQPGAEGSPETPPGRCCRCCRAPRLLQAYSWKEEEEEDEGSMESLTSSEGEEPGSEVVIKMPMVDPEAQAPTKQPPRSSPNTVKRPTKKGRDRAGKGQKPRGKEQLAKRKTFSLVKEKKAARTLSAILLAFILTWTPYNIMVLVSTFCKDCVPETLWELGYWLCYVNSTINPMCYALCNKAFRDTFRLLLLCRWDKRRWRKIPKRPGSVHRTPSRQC
D(2) dopamine receptor (Homo sapiens), sequence (P14416 whole entry, looked up): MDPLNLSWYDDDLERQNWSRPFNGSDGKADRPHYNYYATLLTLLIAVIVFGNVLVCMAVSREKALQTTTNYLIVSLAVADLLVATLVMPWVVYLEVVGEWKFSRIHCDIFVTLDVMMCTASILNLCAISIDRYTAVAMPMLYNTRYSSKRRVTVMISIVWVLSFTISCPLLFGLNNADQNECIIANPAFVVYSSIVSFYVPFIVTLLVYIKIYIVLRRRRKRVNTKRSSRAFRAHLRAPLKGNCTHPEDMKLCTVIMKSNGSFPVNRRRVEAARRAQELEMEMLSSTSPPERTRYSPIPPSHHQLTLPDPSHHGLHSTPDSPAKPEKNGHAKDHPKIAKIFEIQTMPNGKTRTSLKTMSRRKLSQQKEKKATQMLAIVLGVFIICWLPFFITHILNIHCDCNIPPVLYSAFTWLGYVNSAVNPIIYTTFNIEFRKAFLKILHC
KiSS-1 receptor (Homo sapiens), sequence (Q969F8 whole entry, looked up): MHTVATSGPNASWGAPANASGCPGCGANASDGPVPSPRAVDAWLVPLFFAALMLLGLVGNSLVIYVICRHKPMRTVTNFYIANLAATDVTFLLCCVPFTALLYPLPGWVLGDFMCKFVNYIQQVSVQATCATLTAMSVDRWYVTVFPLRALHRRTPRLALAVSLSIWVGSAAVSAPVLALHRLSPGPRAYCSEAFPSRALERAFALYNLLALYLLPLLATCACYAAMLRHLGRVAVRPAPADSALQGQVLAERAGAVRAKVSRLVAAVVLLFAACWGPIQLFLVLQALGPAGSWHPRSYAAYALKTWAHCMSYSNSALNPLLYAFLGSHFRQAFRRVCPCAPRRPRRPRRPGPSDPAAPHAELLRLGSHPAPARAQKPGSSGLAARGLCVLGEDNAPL

In the case of `CCN(CC)CCc1c[nH]c2ccccc12`, the Potency entry in experiment [1], in experiment [2], in [3], in experiment [4], in [5] and in experiment [6] was “inactive” each time. Also, the Potency result in experiment [9], in [10], in experiment [11], in experiment [12], in experiment [13] and in experiment [14] was “inactive” throughout. The Potency entry in [15] and in experiment [16] was “inactive” each time. Also, the Potency in experiment [7] was 22.1 nM (active); in experiment [8], 9.1 nM (active).
`CCCCn1cc[n+](C)c1.[Cl][Fe-]([Cl])([Cl])[Cl]`: the Potency result in experiment [1], in [17], in [18], in experiment [4], in [19] and in [7] was “inactive” in each case. The Potency result in [8], in experiment [9], in experiment [10], in [11], in experiment [12] and in experiment [13] was “inactive” each time. Also, the Potency result in experiment [14], in [15] and in [16] was “inactive” in each case.
As for `C1=CCC=C1`, the Potency entry in experiment [1], in experiment [2], in experiment [18], in experiment [4], in [5] and in [19] was “inactive” each time. For the same molecule, the Potency result in experiment [7], in experiment [8], in experiment [9], in experiment [10], in [11] and in [12] was “inactive” throughout. Besides, the Potency entry in experiment [13], in experiment [14], in experiment [15] and in [16] was “inactive” each time.
On to `CCCSP(=S)(OCC)Oc1ccc(SC)cc1` (centres undefined), for which the Potency entry in [1], in experiment [17], in experiment [18], in experiment [5], in [19] and in experiment [6] was “inactive” in each case. In addition, the Potency result in experiment [7], in experiment [8], in experiment [9], in experiment [10], in experiment [11] and in experiment [12] was “inactive” in each case. For the same molecule, the Potency entry in experiment [13], in [14], in experiment [15] and in [16] was “inactive” throughout.
`O=C(CCCN1CCC(n2c(=O)[nH]c3ccccc32)CC1)c1ccc(F)cc1`: the Potency entry in experiment [1], in experiment [17], in [3], in [20], in experiment [4] and in [5] was “inactive” each time. The Potency result in experiment [19], in experiment [6], in [10], in [11] and in experiment [15] was “inactive” each time. Further, the Potency in [7] was 1830 nM (active); in [16], 42.2 nM (active).
For the molecule `C[C@]12CC[C@@H](O)C[C@@H]1CC[C@@H]1[C@@H]2CC[C@]2(C)C(=O)CC[C@@H]12`, the Potency result in [1], in [2], in experiment [18], in [3], in experiment [20] and in [4] was “inactive” in each case. Further, the Potency entry in experiment [5], in experiment [6], in experiment [11], in experiment [15] and in experiment [16] was “inactive” each time.
With `C=CC(=O)N(C)C`, the Potency result in experiment [1], in [2], in experiment [18], in experiment [3], in experiment [20] and in experiment [4] was “inactive” throughout. Further, the Potency entry in [5], in experiment [19], in [6], in [7], in experiment [8] and in experiment [9] was “inactive” throughout. In addition, the Potency result in [10], in [11], in experiment [13], in experiment [14], in experiment [15] and in experiment [16] was “inactive” throughout.
Consider `O=C(CCCN1CCC2(CC1)C(=O)NCN2c1ccccc1)c1ccc(F)cc1`, for which the Potency entry in experiment [1], in experiment [2], in [18], in experiment [3], in experiment [20] and in experiment [4] was “inactive” in each case. Also, the Potency result in experiment [5], in experiment [6], in [9], in experiment [10], in experiment [11] and in [12] was “inactive” each time. Also, the Potency result in experiment [15] is “inactive”. Besides, the Potency in [13] is 1500 nM (active).

Values taken from PubChem BioAssay (Tox21).
